Our source for the composite z-score, z-score and composite Z-score values is PubChem BioAssay.

Assay [1] has as its system Human papillomavirus type 1a protein E7 (residues 44-93). Kind of assay: HPV1a E7 fragment binders on microarrays, primary screen, biochemical, small-molecule microarray, residues 44-93, 635 nm fluorescence (AID 1108).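 Note: E7 fragment applied at 1 µg/mL in TBST for 1 h at 4 C; score combines spot fluorescence with its signal to noise ratio.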 The settings on record: small-molecule microarray binding, fluorescence 635 nm; higher = more signal.
Assay [2] in a line: modulators of HCV replicon luciferase signal, primary screen, HCV replication inhibitor project, Huh7 cells, luciferase reporter (AID 1109).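 Note: huh7 hepatoma cells harbouring a luciferase neomycin HCV replicon reporter; luciferase luminescence as measure of HCV replicon replication; test concentration not given here.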 The following applies: 48 h, higher = more signal. (In general: A replicon is a self-replicating genome or part of one, used to study replication in cells.)
Assay [3] addresses Left-right determination factor 2 (Homo sapiens) (UniProt O00292). Kind of assay: LEFTY2 binders on small-molecule microarrays, primary screen, biochemical, small-molecule microarray, 635 nm fluorescence scan (AID 1110). The following applies: LEFTY2 binding, higher = more signal.
Assay [4] addresses Calmodulin-1 (Homo sapiens) (UniProt P0DP23). Kind of assay: CALM1 binders on microarrays, EGTA buffer, profiling panel, biochemical, small-molecule microarray, Cy5-labelled CALM1 (AID 1111).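 Note: labelled calmodulin applied in Tris saline Tween buffer holding calcium plus EGTA and DTT.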 The following applies: Cy5-CALM1 binding fluorescence, higher = more signal.
The target is the same in assay [5]. Kind of assay: calcium-bound CALM1 binders on microarrays, profiling panel, artefact control for SMM control-protein annotation, biochemical, small-molecule microarray, Cy5-labelled CALM1, plus calcium (AID 1112).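 Note: score merges spot fluorescence with signal to noise from triplicate slides.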 The following applies: Cy5-CALM1 binding fluorescence, higher = more signal.
Assay [6] can be described thus: small-molecule microarray binders of probe aWnt5a, primary screen, biochemical, biotinylated probe, 635/667 nm fluorescence (AID 1113).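 Note: score merges 667 nm fluorescence intensity with signal-to-noise per printed feature.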 The settings on record: higher = more signal.
Assay [7] can be described thus: small-molecule microarray binders of probe aShh, primary screen, biochemical, biotinylated probe, 635/667 nm fluorescence (AID 1114).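 Note: probe is biotin-labelled aShh protein from a stem cell growth factor screen; measures binding of labelled protein to compounds printed on the slide; score merges feature fluorescence at 667 nm with signal-to-noise.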 The settings on record: higher = more signal.
Assay [8] in a line: small-molecule microarray binders of probe aNog, primary screen, biochemical, biotinylated probe, 635/667 nm fluorescence (AID 1115).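 Note: probe is biotinylated aNog protein used at 0.15 µg/mL for 1 h at 4 C; z-score combines 667 nm fluorescence of each spot with its signal to noise.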 The following applies: higher = more signal.
In assay [9] the target is Torsin-1A-interacting protein 1 (Homo sapiens) (UniProt Q5JTV8). Kind of assay: LAP1 binders from COS7 cell lysate, primary screen, small-molecule microarray, 635/667 nm fluorescence (AID 1116). The settings on record: COS7-hLAP1 lysate binding, 635 nm fluorescence, higher = more signal.
Torsin-1A-interacting protein 1 (Homo sapiens), sequence (Q5JTV8 whole entry, looked up): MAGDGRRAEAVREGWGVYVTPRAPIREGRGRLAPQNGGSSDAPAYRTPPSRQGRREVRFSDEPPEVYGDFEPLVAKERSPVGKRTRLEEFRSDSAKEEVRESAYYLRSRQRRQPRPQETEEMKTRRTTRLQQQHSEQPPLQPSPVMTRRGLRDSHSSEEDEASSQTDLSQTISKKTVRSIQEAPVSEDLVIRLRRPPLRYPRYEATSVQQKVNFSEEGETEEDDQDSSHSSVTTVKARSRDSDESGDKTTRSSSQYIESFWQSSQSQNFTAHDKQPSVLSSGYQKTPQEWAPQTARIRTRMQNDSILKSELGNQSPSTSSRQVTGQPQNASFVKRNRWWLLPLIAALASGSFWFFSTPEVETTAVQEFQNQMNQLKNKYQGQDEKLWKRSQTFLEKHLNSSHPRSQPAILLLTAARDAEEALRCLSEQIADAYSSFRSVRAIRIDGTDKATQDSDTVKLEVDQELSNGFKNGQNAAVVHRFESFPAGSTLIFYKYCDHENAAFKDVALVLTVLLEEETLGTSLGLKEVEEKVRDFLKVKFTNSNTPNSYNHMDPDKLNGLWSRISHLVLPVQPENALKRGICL
Assay [10] deals with Alpha-bungarotoxin (Bungarus multicinctus) (UniProt P60615). Kind of assay: alpha-bungarotoxin binders on microarray, profiling panel, artefact control for SMM control protein annotation, biochemical, small-molecule microarray, Alexa647 label, 635/667 nm fluorescence (AID 1117). The settings on record: alpha-BTX-A647 binding fluorescence, higher = more signal.
Alpha-bungarotoxin (Bungarus multicinctus), sequence (P60615 whole entry, looked up): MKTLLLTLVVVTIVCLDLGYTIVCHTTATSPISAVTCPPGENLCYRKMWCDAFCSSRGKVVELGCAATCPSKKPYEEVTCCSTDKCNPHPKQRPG
For another assay, the target named is Albumin (Bos taurus) (UniProt P02769). In words: bovine serum albumin binders on microarray, profiling panel, artefact control for SMM control protein annotation, biochemical, small-molecule microarray, Alexa647 label, 635/667 nm fluorescence (AID 1118).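 Note: score merges 667 nm emission intensity and signal-to-noise per printed compound spot.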 The settings on record: BSA-A647 binding, fluorescence 635 nm, higher = more signal.
Albumin (Bos taurus), sequence (P02769 whole entry, looked up): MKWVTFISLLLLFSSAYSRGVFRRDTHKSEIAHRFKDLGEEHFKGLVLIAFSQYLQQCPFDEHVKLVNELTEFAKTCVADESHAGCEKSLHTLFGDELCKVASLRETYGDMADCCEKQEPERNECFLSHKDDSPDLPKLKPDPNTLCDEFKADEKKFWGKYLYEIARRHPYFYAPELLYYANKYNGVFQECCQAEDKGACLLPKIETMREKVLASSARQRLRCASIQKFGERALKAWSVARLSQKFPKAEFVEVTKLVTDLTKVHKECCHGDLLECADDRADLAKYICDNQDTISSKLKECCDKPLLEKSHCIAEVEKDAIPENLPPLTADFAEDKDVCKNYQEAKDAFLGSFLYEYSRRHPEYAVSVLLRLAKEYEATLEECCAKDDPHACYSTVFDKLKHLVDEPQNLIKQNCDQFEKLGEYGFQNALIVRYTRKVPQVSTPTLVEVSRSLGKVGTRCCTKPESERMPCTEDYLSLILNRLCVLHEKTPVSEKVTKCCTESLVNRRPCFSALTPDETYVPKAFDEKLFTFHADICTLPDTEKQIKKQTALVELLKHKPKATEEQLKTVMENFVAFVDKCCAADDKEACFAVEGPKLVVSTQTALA
A short description of assay [11]: small-molecule microarray binders of probe aXIP, primary screen, biochemical, NeuroSMM set, 635/667 nm fluorescence (AID 1119).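 Note: probe is the protein aXip251-270 applied at 1 µg/mL to compound-printed slides; binding of probe to printed compounds measured as 667 nm fluorescence plus signal to noise.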 The following applies: higher = more signal, called active from +8 up or from −8 down.
A short description of assay [12]: small-molecule binders of probe aNOTCH3, primary screen, biochemical, small-molecule microarray, 635/667 nm fluorescence (AID 1120).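 Note: probe is a biotin-tagged antibody raised against NOTCH3 rather than NOTCH3 protein; score merges spot fluorescence near 667 nm with spot signal to noise.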 The settings on record: higher = more signal.
Assay [13] can be described thus: small-molecule binders of probe aNOTCH2, primary screen, biochemical, small-molecule microarray, 635/667 nm fluorescence (AID 1121).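 Note: score merges feature fluorescence read at 667 nm with its signal to noise.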 The settings on record: higher = more signal.
Assay [14] addresses Carbonic anhydrase 2 (Homo sapiens) (UniProt P00918). Kind of assay: CAII small-molecule binders, profiling panel, biochemical, small-molecule microarray, Alexa647-labelled CAII (AID 1122). The settings on record: CAII-A647 binding fluorescence, higher = more signal.
Assay [15] can be described thus: COS7 lysate on small-molecule microarray, probe aHis, 635 nm (AID 1123).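 Note: z-score combines 667nm fluorescence intensity with signal-to-noise per printed compound spot.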 The following applies: COS7 cell lysate, fluorescence, higher = more signal.
Assay [16] is described as follows: compound binding in COS7 lysate, probe aLAP1, primary screen, cell lysate, small-molecule microarray (AID 1124).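 Note: lysate comes from COS7 cells expressing LAP1 and is applied at 0.3 µg/mL; score merges spot fluorescence near 667 nm with signal-to-noise over triplicate slides.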 The following applies: probe aLAP1, fluorescence, higher = more signal.
Another assay deals with Sam68 (KHDRBS1). Kind of assay: Sam68 small-molecule binders, primary screen, biochemical, small-molecule microarray, 635 nm fluorescence (AID 1125).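 Note: score merges 667 nm channel intensity with signal to noise over triplicate slides.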 The following applies: small-molecule microarray binding, higher = more signal.
Assay [17] relates to Chordin-like protein 2 (CHRDL2). In words: CHRDL2 small-molecule binders, primary screen, biochemical, small-molecule microarray, 635 nm fluorescence (AID 1126).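 Note: printed compound slides probed with Chrdl2 protein at 4 µg/mL for 1 h at 4 C; score merges 667 nm emission intensity with signal to noise over three replicate slides.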 The settings on record: small-molecule microarray binding, fluorescence 635 nm; higher = more signal.
In assay [18] the target is Concanavalin-A (Canavalia ensiformis) (UniProt P02866). Kind of assay: ConA small-molecule binders, primary screen, artefact control for SMM control protein annotation, biochemical, small-molecule microarray, Alexa647 label, 635 nm (AID 1127).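 Note: z combines 667 nm emission intensity with signal-to-noise across three replicate slides.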 The settings on record: ConA-A647 binding fluorescence, higher = more signal.
Concanavalin-A (Canavalia ensiformis), sequence (P02866 whole entry, looked up): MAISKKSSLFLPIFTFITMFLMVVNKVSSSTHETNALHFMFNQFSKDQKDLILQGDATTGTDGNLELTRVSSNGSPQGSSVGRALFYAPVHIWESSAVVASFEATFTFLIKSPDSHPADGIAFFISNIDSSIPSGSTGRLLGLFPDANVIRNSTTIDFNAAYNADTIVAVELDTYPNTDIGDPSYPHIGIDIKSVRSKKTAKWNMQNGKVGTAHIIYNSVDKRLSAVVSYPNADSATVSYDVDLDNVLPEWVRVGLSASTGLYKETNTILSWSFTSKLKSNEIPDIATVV

Calls of active or inactive are those of the source.

Left-right determination factor 2 (Homo sapiens), sequence (O00292 whole entry, looked up): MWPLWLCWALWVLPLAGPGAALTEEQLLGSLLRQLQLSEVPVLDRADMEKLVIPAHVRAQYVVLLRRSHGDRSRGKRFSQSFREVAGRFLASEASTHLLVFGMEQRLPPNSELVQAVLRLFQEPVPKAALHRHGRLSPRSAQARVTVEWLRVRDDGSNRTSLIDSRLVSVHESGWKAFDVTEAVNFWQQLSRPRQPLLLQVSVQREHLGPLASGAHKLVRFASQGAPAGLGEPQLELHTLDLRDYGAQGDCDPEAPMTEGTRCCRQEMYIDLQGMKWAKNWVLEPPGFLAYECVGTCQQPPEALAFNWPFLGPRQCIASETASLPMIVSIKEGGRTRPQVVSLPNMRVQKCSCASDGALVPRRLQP

Take `O=C1O[C@H](c2ccccc2)[C@H](c2ccccc2)N2[C@H]1[C@@H](C(=O)N1CCCCCCC1)[C@]1(C(=O)Nc3ccc(C#CCCO)cc31)[C@H]2c1ccc(OCCO)cc1`: the composite z-score turned out to be 1.62 in [1]; 1.72 in [3]; 3.04 in assay [4]; 1.63 in [5]; 1.65 in assay [6]; 2.49 in assay [7]. Further, the composite z-score was found to be 3.39 in [8]; 5.44 in assay [9]; 4.88 in assay [10]; 0.853 with Albumin (Bos taurus); 2.34 in [12]; 1.12 in [13]. The composite z-score was 1.11 in assay [14]; 5.12 in [15]; 1.12 in [16]; 1.37 with Sam68 (KHDRBS1); 1.62 in assay [17]; 1.19 in [18]. For the same molecule, the z-score in assay [2] is -1.64. The composite Z-score in assay [11] was 10.2 (active).

For the molecule `COC(=O)[C@@]1(Cc2ccccc2)[C@H]2c3cc(C(=O)N(C)C)n(Cc4ccccn4)c3C[C@H]2CN1C(=O)c1ccccc1`, the composite z-score in [1] was -0.271; in assay [3], -0.0545; in assay [4] it was 1.92; in assay [5], 1.35; in assay [6], 0.241; in assay [7], -0.0849. Moreover, the composite z-score in [8] is 0.85; in [9] it was 1.77; in [10], 0.94; with Albumin (Bos taurus), 0.723; in assay [12] it was 0.127; in assay [13], 0.269. Moreover, the composite z-score in assay [14] was 0.971; in assay [15], 3.31; in assay [16], 1.22; in the assay on Sam68 (KHDRBS1), 1.03; in assay [17], -1.4; in assay [18], 1.08. The same molecule yielded a z-score in assay [2] of -0.903. In addition, the composite Z-score in [11] was 0.146 (inactive).

For `NC(=O)NCC#Cc1ccc2c(c1)[C@]1(C(=O)N2)[C@H](c2ccc(OCCO)cc2)N2[C@H](c3ccccc3)[C@H](c3ccccc3)OC(=O)[C@H]2[C@@H]1C(=O)N1CCCCCCC1`, the composite z-score stood at 1.46 in [1]; 1.73 in [3]; 2.77 in assay [4]; 1.2 in [5]; 1.38 in [6]; 0.565 in assay [7]. Moreover, the composite z-score in [8] amounted to 3.11; in assay [9], 4.35; in [10] it was 1.77; with Albumin (Bos taurus), 0.435; in assay [12] it was 2.08; in [13] it was 1.13. Further, the composite z-score in [14] amounted to 0.894; in [15] it was 2.81; in assay [16], 0.669; with Sam68 (KHDRBS1), 1.23; in [17], 1.13; in assay [18], 1.14. In assay [2], this molecule registered a z-score of -1.02. Besides, the composite Z-score in assay [11] is 5.46 (inactive).

On to `COc1ccc([Si](C)(C)[C@@H]2[C@@H](CCO)O[C@]3(C(=O)N(Cc4ccc(N5C(=O)c6ccccc6Oc6ccccc65)cc4)c4ccccc43)[C@H]2C)cc1`, for which the composite z-score in assay [1] was -0.0261; in assay [3] it was -1.16; in assay [4] it was 0.322; in assay [5] it was 0.751; in assay [6], -0.0643; in [7], -0.138. Besides, the composite z-score is -0.358 in [8]; -1.06 in assay [9]; 0.0794 in [10]; 0.0104 with Albumin (Bos taurus); -0.0984 in [12]; -0.106 in assay [13]. Moreover, the composite z-score in assay [14] was -0.104; in [15] it was 0.232; in [16] it was -0.398; in the assay with Sam68 (KHDRBS1), -0.345; in assay [17] it was -0.968; in assay [18], 0.187. The same molecule returned a z-score in assay [2] of -4.95. Also, the composite Z-score in assay [11] was 0.441 (inactive).

Regarding `CC[C@@H]1[C@@H]2C3C(=O)N(CC)C(=O)C3CC(=O)[C@@H]2[C@H](c2ccc(C)cc2)N1S(=O)(=O)c1ccc(C)cc1` (stereo not given in full), the composite z-score in assay [1] is 1.42; in [3], 0.336; in assay [4], 0.742; in assay [5], 0.409; in assay [6], -0.0761; in assay [7], 0.232. Further, the composite z-score in assay [8] was -0.546; in assay [9], 1.22; in assay [10], 0.564; with Albumin (Bos taurus), 0.701; in assay [12] it was 0.0077; in assay [13] it was 0.131. Besides, the composite z-score was 0.749 in assay [14]; 2.61 in assay [15]; 1.64 in assay [16]; 1.34 in the assay with Sam68 (KHDRBS1); -0.337 in assay [17]; 0.876 in assay [18]. In assay [2], this molecule returned a z-score of -1.64. In assay [11], the composite Z-score was -0.304 (inactive).
